PubChem BioAssay (NCATS)
Several values for one entry are separate records, joined by “and”; a condition that tells them apart may be missing. Identical values can stand only once. Results filed as inconclusive are left out. Some structures have more than one record in an assay (separate samples or runs), and their calls can disagree. A number with no mark means an inactive call. Activity calls are given as the source filed them. The call rests on the fitted dose curve; in most records, active means well fitted inhibition curve with a large enough effect; inconclusive means small, poorly fitted or top-dose-only effect; inactive means flat fitted curve, though single readings scatter.

tested on: HaCat; assay: Cytotoxic Profiling of Annotated Libraries Using Quantitative High-Throughput Screening (AID 1296008); settings: Five cell lines viability, CellTiter-Glo ATP luminescence, 48-72 h; max response: stronger effect = lower value; further: nearly all actives have a fitted effect of over 60% in size
Procedure, shortened: (§1)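 Cells exposed to compounds for 48 or 72 hr at 37 degrees Celsius. Viability read as ATP-coupled luminescence with CellTiter-Glo after 10 min at room temperature.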
On the % scale 0 is the no-effect control and ±100 the full control effect; potency means the concentration at half of the fitted maximal effect.

| SMILES | outcome | max response |
| --- | --- | --- |
| N[C@H](C(=O)O)c1ccc(O)cc1 | inactive |  |
| N[C@@H](CSSC[C@H](N)C(=O)O)C(=O)O | inactive |  |
| CCCCN1CCCC[C@H]1C(=O)Nc1c(C)cccc1C |  | -56.1% |
| C[C@@H]1CN(c2c(F)c(F)c3c(=O)c(C(=O)O)cn(C4CC4)c3c2F)C[C@H](C)N1 | inactive |  |
| CC/C=C(\C(=O)N[C@@H]1C(=O)N2C(C(=O)OCOC(=O)C(C)(C)C)=C(COC(N)=O)CS[C@H]12)c1csc(N)n1 |  | -0.519% and -7.83% |
| OCC(CO)N[C@H]1C[C@](O)(CO)[C@@H](O)[C@H](O)[C@H]1O | inactive |  |
| Cc1ncc([N+](=O)[O-])n1CC(O)CCl (stereo not given) | inactive |  |
| C/C(=C(\CCOP(=O)(O)O)SC(=O)c1ccccc1)N(C=O)Cc1cnc(C)nc1N | inactive |  |
| CC(C)C(=O)c1c(C(C)C)nn2ccccc12 |  | 2.88% |
| O=C(O)[C@H](O)c1ccccc1 | inactive |  |
| C[C@H](NC(CCc1ccccc1)C(=O)O)C(=O)N1CCC[C@H]1C(=O)O (stereo not given in full) | inactive |  |
| Cc1cc(N)c2ccccc2[n+]1CCCCCCCCCC[n+]1c(C)cc(N)c2ccccc21 |  | -1.45% |
| COc1ccc2cc1Oc1cc3c(cc1OC)CC[N+](C)(C)[C@H]3Cc1ccc(cc1)Oc1c(OC)c(OC)cc3c1[C@@H](C2)[N+](C)(C)CC3 |  | 0.882% |
| c1ccc2c(CC3=NCCN3)cccc2c1 |  | -1.06% |
| CN(C)CCCN1c2ccccc2CCc2ccccc21 |  | -28.4% |
| CC1=C(CC(=O)O)c2cc(F)ccc2/C1=C\c1ccc(S(C)(=O)=O)cc1 |  | -12.4% |
| O=C(O)Cc1sc(-c2ccccc2)nc1-c1ccc(Cl)cc1 | inactive |  |
| C[C@H]1O[C@H](O[C@H]2[C@H](O)[C@@H](O)[C@@H](O[C@H]3[C@H](O)[C@@H](O)[C@H](O)O[C@@H]3CO)O[C@@H]2CO)[C@H](O)[C@@H](O)[C@@H]1N[C@H]1C=C(CO)[C@@H](O)[C@H](O)[C@H]1O | inactive |  |
| C[C@]12CC[C@@H]3c4ccc(O)cc4CC[C@H]3[C@@H]1CCC2=O |  | 3.4% |

| SMILES | outcome | max response |
| --- | --- | --- |
| CN(C)CC[C@@H](c1ccc(Cl)cc1)c1ccccn1 |  | 0.999% |
| Nc1cc(=O)[nH]c(N)n1 | inactive |  |
| CO/N=C(\C(=O)N[C@@H]1C(=O)N2C(C(=O)O)=C(CSc3nc(=O)c(O)nn3C)CS[C@H]12)c1csc(N)n1 |  | -21.1% |
| CCN(CC)CCOC(=O)C1(C2CCCCC2)CCCCC1 | inactive |  |
| CC(C)(O)c1ccccc1CC[C@@H](SCC1(CC(=O)O)CC1)c1cccc(/C=C/c2ccc3ccc(Cl)cc3n2)c1 | inactive |  |
| CC1=C(C/C=C(\C)CCC[C@H](C)CCC[C@H](C)CCCC(C)C)C(=O)c2ccccc2C1=O | inactive |  |
| C[C@@H]1CC[C@@]2(OC1)O[C@H]1C[C@H]3[C@@H]4CC[C@H]5C[C@@H](O)CC[C@]5(C)[C@H]4CC(=O)[C@]3(C)[C@H]1[C@@H]2C | inactive |  |
| C[C@@H](O)[C@H](N)C(=O)O | inactive |  |
| Cn1cc[nH]c1=S | inactive |  |
| O=C(O)[C@@H]1CSCN1 | inactive |  |
| C=CCn1c(=O)n([C@@H]2O[C@H](CO)[C@@H](O)[C@H]2O)c2nc(N)[nH]c(=O)c21 | inactive |  |
| CC1(C)S[C@@H]2[C@H](NC(=O)Cc3ccccc3)C(=O)N2[C@H]1C(=O)O (tested in a mixture with another compound) |  | -1.15% |
| CN(C)CCCO[C@@H]1[C@H]2OC(C)(C)O[C@H]2O[C@@H]1C(O)CO (stereo not given in full) | inactive |  |
| N[C@H]1C(O)O[C@H](CO)[C@@H](O)[C@@H]1O (stereo not given in full) | inactive |  |
| O=C1O[C@H](CO)[C@@H](O)[C@H](O)[C@H]1O | inactive |  |
| NS(=O)(=O)c1cc2c(cc1C(F)(F)F)NC(Cc1ccccc1)NS2(=O)=O (stereo not given) | inactive |  |
| Nc1ccc(S(=O)(=O)Nc2nccs2)cc1 |  | -0.23% and -23.1% |
| CC1CC(OC(=O)C(O)c2ccccc2)CC(C)(C)N1C (stereo not given) |  | 1.05% |
| C[C@@H]1CCN(C(=O)[C@H](CCCN=C(N)N)NS(=O)(=O)c2cccc3c2NC[C@H](C)C3)[C@@H](C(=O)O)C1 |  | 0.409% |

tested on: KB-3-1; assay: as above; settings: Five cell lines viability, CellTiter-Glo ATP luminescence, 48-72 h; max response: stronger effect = lower value
Procedure, shortened: as §1

| SMILES | max response | outcome | Potency |
| --- | --- | --- | --- |
| N[C@H](C(=O)O)c1ccc(O)cc1 | 2.74% |  |  |
| N[C@@H](CSSC[C@H](N)C(=O)O)C(=O)O | 4.84% |  |  |
| CCCCN1CCCC[C@H]1C(=O)Nc1c(C)cccc1C | 2.43% | inactive |  |
| C[C@@H]1CN(c2c(F)c(F)c3c(=O)c(C(=O)O)cn(C4CC4)c3c2F)C[C@H](C)N1 | -12.7% | inactive |  |
| CC/C=C(\C(=O)N[C@@H]1C(=O)N2C(C(=O)OCOC(=O)C(C)(C)C)=C(COC(N)=O)CS[C@H]12)c1csc(N)n1 | -16.1% and -3.61% |  |  |
| OCC(CO)N[C@H]1C[C@](O)(CO)[C@@H](O)[C@H](O)[C@H]1O | -14.4% |  |  |
| Cc1ncc([N+](=O)[O-])n1CC(O)CCl (stereo not given) | 18% |  |  |
| C/C(=C(\CCOP(=O)(O)O)SC(=O)c1ccccc1)N(C=O)Cc1cnc(C)nc1N | 9.44% |  |  |
| CC(C)C(=O)c1c(C(C)C)nn2ccccc12 | -2.88% |  |  |
| O=C(O)[C@H](O)c1ccccc1 | 5.08% |  |  |
| C[C@H](NC(CCc1ccccc1)C(=O)O)C(=O)N1CCC[C@H]1C(=O)O (stereo not given in full) | -16.2% |  |  |
| Cc1cc(N)c2ccccc2[n+]1CCCCCCCCCC[n+]1c(C)cc(N)c2ccccc21 | -23.8% |  | 9.2 µM (active) |
| COc1ccc2cc1Oc1cc3c(cc1OC)CC[N+](C)(C)[C@H]3Cc1ccc(cc1)Oc1c(OC)c(OC)cc3c1[C@@H](C2)[N+](C)(C)CC3 | 0.968% |  |  |
| c1ccc2c(CC3=NCCN3)cccc2c1 | -1.96% and -17.3% and -10.3% |  |  |
| CN(C)CCCN1c2ccccc2CCc2ccccc21 | -10.8% |  |  |
| CC1=C(CC(=O)O)c2cc(F)ccc2/C1=C\c1ccc(S(C)(=O)=O)cc1 | -9.19% |  |  |
| O=C(O)Cc1sc(-c2ccccc2)nc1-c1ccc(Cl)cc1 | -1.67% and -19.6% and -27.8% |  |  |
| C[C@H]1O[C@H](O[C@H]2[C@H](O)[C@@H](O)[C@@H](O[C@H]3[C@H](O)[C@@H](O)[C@H](O)O[C@@H]3CO)O[C@@H]2CO)[C@H](O)[C@@H](O)[C@@H]1N[C@H]1C=C(CO)[C@@H](O)[C@H](O)[C@H]1O | -3.3% |  |  |
| C[C@]12CC[C@@H]3c4ccc(O)cc4CC[C@H]3[C@@H]1CCC2=O | 23.7% |  |  |

| SMILES | max response | outcome | Potency |
| --- | --- | --- | --- |
| CN(C)CC[C@@H](c1ccc(Cl)cc1)c1ccccn1 | -22.8% |  |  |
| Nc1cc(=O)[nH]c(N)n1 | -2.08% |  |  |
| CO/N=C(\C(=O)N[C@@H]1C(=O)N2C(C(=O)O)=C(CSc3nc(=O)c(O)nn3C)CS[C@H]12)c1csc(N)n1 | -0.48% |  |  |
| CCN(CC)CCOC(=O)C1(C2CCCCC2)CCCCC1 | -11.2% |  |  |
| CC(C)(O)c1ccccc1CC[C@@H](SCC1(CC(=O)O)CC1)c1cccc(/C=C/c2ccc3ccc(Cl)cc3n2)c1 | -11.2% and 6.98% |  |  |
| CC1=C(C/C=C(\C)CCC[C@H](C)CCC[C@H](C)CCCC(C)C)C(=O)c2ccccc2C1=O | -12.7% |  |  |
| C[C@@H]1CC[C@@]2(OC1)O[C@H]1C[C@H]3[C@@H]4CC[C@H]5C[C@@H](O)CC[C@]5(C)[C@H]4CC(=O)[C@]3(C)[C@H]1[C@@H]2C | 1.37% |  |  |
| C[C@@H](O)[C@H](N)C(=O)O | 1.86% |  |  |
| Cn1cc[nH]c1=S | 10.2% |  |  |
| O=C(O)[C@@H]1CSCN1 | 0.966% |  |  |
| C=CCn1c(=O)n([C@@H]2O[C@H](CO)[C@@H](O)[C@H]2O)c2nc(N)[nH]c(=O)c21 | 17% |  |  |
| CC1(C)S[C@@H]2[C@H](NC(=O)Cc3ccccc3)C(=O)N2[C@H]1C(=O)O (tested in a mixture with another compound) | 9.18% |  |  |
| CN(C)CCCO[C@@H]1[C@H]2OC(C)(C)O[C@H]2O[C@@H]1C(O)CO (stereo not given in full) | 3.47% |  |  |
| N[C@H]1C(O)O[C@H](CO)[C@@H](O)[C@@H]1O (stereo not given in full) | 2.62% |  |  |
| O=C1O[C@H](CO)[C@@H](O)[C@H](O)[C@H]1O | 25.2% |  |  |
| NS(=O)(=O)c1cc2c(cc1C(F)(F)F)NC(Cc1ccccc1)NS2(=O)=O (stereo not given) | -0.539% |  |  |
| Nc1ccc(S(=O)(=O)Nc2nccs2)cc1 | -16.1% | inactive |  |
| CC1CC(OC(=O)C(O)c2ccccc2)CC(C)(C)N1C (stereo not given) | 1.03% and 0.565% |  |  |
| C[C@@H]1CCN(C(=O)[C@H](CCCN=C(N)N)NS(=O)(=O)c2cccc3c2NC[C@H](C)C3)[C@@H](C(=O)O)C1 | 1.81% |  |  |
